Some test systems named below: NCI-H23 lung; NCI-H226 lung; NCI-H322M lung; NCI-H460 lung; HOP-92 NSCLC; A549/ATCC NSCLC; 786-0 renal; COLO 205 colon; DU-145 prostate; K-562 leukemia; MALME-3M melanoma; MDA-MB-231 breast; RXF 393 renal; SF-268 CNS; SF-295 CNS; SF-539 CNS; UACC-257 melanoma; M14 melanoma; NCI-H522 lung; HOP-62 NSCLC.
What all share (assay): NCI-60 one-dose screen, 48 h (100 = growth as untreated, 0 = no growth, -100 = all killed)
Conditions in all cases: 10 µM unless noted

“And” between values parts separate entries of the source, which are not always exact repeats. Identical values can stand only once. Compounds without any hit were thinned out: in the full panel of roughly 83,000, 20% have a hit.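 The test compound was applied at a single concentration to cells in 96-well plates for 48 hours, and percent growth was recorded.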 The source made the active and inactive calls. The calls were made as follows: active = growth percent below 10; inactive = the rest.

As to `CC1(C)C2CCC1(CS(=O)(=O)O)C(=O)C2` (stereo not given), the growth is 108% (inactive) and 105% (inactive) with NCI-H23 lung; 128% (inactive) and 102% (inactive) in the assay with NCI-H226 lung; 90.2% (inactive) and 99.1% (inactive) in the assay on NCI-H322M lung; 111% (inactive) and 108% (inactive) with NCI-H460 lung; 66.9% (inactive) and 99.9% (inactive) in the assay with HOP-92 NSCLC; 96.6% (inactive) and 96.8% (inactive) with A549/ATCC NSCLC. For the same compound, the growth in the assay with 786-0 renal is 101% (inactive) and 98.8% (inactive); in the assay on COLO 205 colon it was 92.9% (inactive) and 132% (inactive); in the assay on DU-145 prostate it was 109% (inactive) and 125% (inactive); in the assay on K-562 leukemia, 99.8% (inactive) and 123% (inactive); in the assay with MALME-3M melanoma it was 85.1% (inactive) and 105% (inactive); in the assay on MDA-MB-231 breast it was 94.9% (inactive) and 108% (inactive). Besides, the growth is 137% (inactive) and 123% (inactive) in the assay on RXF 393 renal; 107% (inactive) and 105% (inactive) in the assay with SF-268 CNS; 101% (inactive) and 100% (inactive) with SF-295 CNS; 91% (inactive) and 112% (inactive) with SF-539 CNS; 99.5% (inactive) and 96.6% (inactive) in the assay on UACC-257 melanoma; 98% (inactive) and 105% (inactive) with M14 melanoma.

With `CC1(C)CN=C(NN=C(/C=C/c2ccc(C(F)(F)F)cc2)/C=C/c2ccc(C(F)(F)F)cc2)NC1`, the growth in the assay with NCI-H23 lung was -43% (active); in the assay on NCI-H226 lung, -15.1% (active); in the assay on NCI-H322M lung it was 31.4% (inactive); with NCI-H460 lung, -54% (active); with NCI-H522 lung it was -76.6% (active); in the assay with 786-0 renal, -90.2% (active). Also, the growth with COLO 205 colon was -91.6% (active); in the assay on DU-145 prostate it was -13.7% (active); in the assay on K-562 leukemia, -37.5% (active); with MALME-3M melanoma, -58.8% (active); in the assay on MDA-MB-231 breast it was -83.1% (active); in the assay with SF-268 CNS, -34.5% (active). The growth in the assay with SF-295 CNS was -70.8% (active); with SF-539 CNS, -78.4% (active); in the assay with UACC-257 melanoma, -45.9% (active); in the assay with M14 melanoma it was -71.7% (active).

Take `CC(C)COC(=O)Cc1ccccc1`: the growth with NCI-H23 lung is 106% (inactive); in the assay on NCI-H226 lung it was 99.4% (inactive); in the assay on NCI-H322M lung, 104% (inactive); in the assay on NCI-H460 lung, 109% (inactive); with HOP-92 NSCLC it was 95.1% (inactive); with NCI-H522 lung it was 99% (inactive). The growth was 105% (inactive) in the assay with A549/ATCC NSCLC; 104% (inactive) in the assay with 786-0 renal; 106% (inactive) with COLO 205 colon; 115% (inactive) in the assay with DU-145 prostate; 109% (inactive) in the assay with K-562 leukemia; 94.4% (inactive) with MALME-3M melanoma. The growth in the assay with MDA-MB-231 breast is 120% (inactive); with RXF 393 renal, 102% (inactive); with SF-268 CNS, 104% (inactive); with SF-295 CNS, 111% (inactive); in the assay on SF-539 CNS, 97.5% (inactive); with UACC-257 melanoma, 104% (inactive). The growth in the assay on M14 melanoma was 103% (inactive).

`Cc1c2ccncc2c(C)c2c1[nH]c1ccccc12`: the growth in the assay with NCI-H23 lung was -79.5% (active); with NCI-H226 lung it was -0.884% (active); in the assay on NCI-H322M lung, -83.3% (active); in the assay on NCI-H460 lung, -69.2% (active); in the assay on A549/ATCC NSCLC, -65.4% (active); in the assay with 786-0 renal, -95.9% (active). In addition, the growth was -87.1% (active) in the assay with COLO 205 colon; -97.8% (active) with DU-145 prostate; 3.9% (active) in the assay with K-562 leukemia; -77.8% (active) with MALME-3M melanoma; -68.9% (active) in the assay with MDA-MB-231 breast; -87.3% (active) in the assay with RXF 393 renal. In addition, the growth is -77.1% (active) in the assay on SF-268 CNS; -84.7% (active) in the assay with SF-295 CNS; -93.6% (active) with SF-539 CNS; -62.1% (active) with UACC-257 melanoma; -89.9% (active) in the assay on M14 melanoma.

As to `C=C1C(=O)OC2CC3(C)OC3C3OC3C3=CC(OC3=O)C12` (stereo not given), the growth with NCI-H23 lung is 93.8% (inactive) and 101% (inactive); in the assay with NCI-H322M lung, 98.7% (inactive) and 101% (inactive); in the assay on HOP-62 NSCLC it was 96.8% (inactive) and 115% (inactive); in the assay on NCI-H460 lung it was 114% (inactive) and 105% (inactive); in the assay on HOP-92 NSCLC, 9.95% (active); with NCI-H522 lung, -74.9% (active) and -76.6% (active). In addition, the growth in the assay with A549/ATCC NSCLC is 93.1% (inactive) and 105% (inactive); in the assay on 786-0 renal, 96% (inactive) and 108% (inactive); in the assay on COLO 205 colon, -77.1% (active); in the assay on DU-145 prostate it was 109% (inactive) and 111% (inactive); in the assay with K-562 leukemia it was -0.414% (active) and 6.29% (active); in the assay on MALME-3M melanoma, -53.4% (active) and -59.2% (active). Moreover, the growth with MDA-MB-231 breast is 104% (inactive) and 107% (inactive); with RXF 393 renal, 8.42% (active) and 68.4% (inactive); in the assay on SF-268 CNS, 99.2% (inactive) and 109% (inactive); in the assay on SF-295 CNS it was 103% (inactive) and 97.9% (inactive); in the assay with SF-539 CNS it was 101% (inactive) and 96.3% (inactive); in the assay with UACC-257 melanoma, 53.6% (inactive) and 82.2% (inactive). The growth in the assay with M14 melanoma was 88.3% (inactive) and 91.9% (inactive).

Take `Cc1cc(N(CCCl)CCCl)ccc1C=Nc1ccc(-c2csc(-c3ccccc3)n2)cc1`: the growth in the assay on NCI-H23 lung was 66.6% (inactive); with NCI-H226 lung it was 58.5% (inactive); with NCI-H322M lung, 117% (inactive); in the assay on NCI-H460 lung, 33.1% (inactive); with HOP-92 NSCLC it was 59.4% (inactive); with A549/ATCC NSCLC, 67.2% (inactive). The growth in the assay on 786-0 renal was 59.2% (inactive); in the assay with COLO 205 colon, 88.9% (inactive); with DU-145 prostate it was 68.3% (inactive); in the assay with K-562 leukemia, 80.4% (inactive); in the assay with MALME-3M melanoma it was 115% (inactive); with MDA-MB-231 breast it was 90.3% (inactive). Further, the growth was 90.1% (inactive) in the assay with RXF 393 renal; 66.7% (inactive) in the assay on SF-268 CNS; 66.2% (inactive) with SF-295 CNS; 74.4% (inactive) in the assay on SF-539 CNS; 86.5% (inactive) in the assay on UACC-257 melanoma; 92.6% (inactive) in the assay on M14 melanoma.

For `O=[N+]([O-])c1ccc2scc3c4ccccc4nc-3c2c1`, the growth in the assay on NCI-H226 lung is -32.4% (active); in the assay on NCI-H322M lung it was 58.1% (inactive); in the assay with HOP-62 NSCLC, 2.95% (active); in the assay on NCI-H460 lung it was 42.7% (inactive); in the assay with HOP-92 NSCLC, -61.8% (active); with NCI-H522 lung, -88.8% (active). In addition, the growth is 18.9% (inactive) in the assay with A549/ATCC NSCLC; -82.9% (active) in the assay with 786-0 renal; -55.6% (active) in the assay on COLO 205 colon; -7.89% (active) with DU-145 prostate; 3.96% (active) in the assay on K-562 leukemia; -45% (active) in the assay with MALME-3M melanoma. Further, the growth with MDA-MB-231 breast was -76.1% (active); in the assay with RXF 393 renal, -96.8% (active); in the assay with SF-268 CNS, -0.718% (active); in the assay on SF-295 CNS, 84.7% (inactive); in the assay on SF-539 CNS it was -45% (active); in the assay on UACC-257 melanoma it was -59.9% (active).

The record behind these values is PubChem BioAssay (NCI).
